According to publication PMC5540273 (PLoS ONE, 2017):

System: CLK4
Settings: concentration: 1 μM, replicates: in singlicate; n = 1
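Note: KINOMEscan kinase panel screen.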

First: O=C(Nc1n[nH]c2nc(-c3ccccc3O)ccc12)C1CC1 [SB-711880]
Second: O=C(Nc1n[nH]c2nc(-c3ccccc3)ccc12)C1CC1 [SB-708999]
The “%Inh” value of the first is higher: 11% for the first, 0% for the second.

`CN(c1ccc(NC(=O)N2CCN(CCCN3CCOCC3)CC2)cc1)c1ccnc(Nc2ccc(CS(C)(=O)=O)cc2)n1.Cl` [GW830899] and `Cc1ccc(NC(=O)c2ccnc(N3CCCCC3)c2)cc1-c1ccc(C(=O)NCC2CC2)cc1` [GW775610] are the same in “%Inh” value: 0% for the first, 0% for the second.

Compared with `CCOc1nccc(-c2c(-c3ccc(F)cc3)ncn2C2CCNCC2)n1` [SB-249175], `COc1ccc(C)c(Nc2ccnc(Nc3ccc(-c4cnc[nH]4)cc3)n2)c1.Cl` [GW784041] is lower in “%Inh” value: 100% for the first, 13% for the second.

`O=C(Nc1n[nH]c2nc(-c3cccc(O)c3)ccc12)C1CC1` [SB-711805] and `CN(c1ccc(F)c(NC(=O)c2cccc(OC(C)(C)C#N)c2Cl)c1)c1ccc2nc(NC(=O)C3CC3)sc2n1` are the same in “%Inh” value: 0% for the first, 0% for the second.

Compared with `Cc1cccc(Nc2nc(NCCN)ncc2C(N)=O)c1` [GSK1292139], `CCNC(=O)/C=C/c1n[nH]c2cc(Sc3ccccc3C(=O)NC)ccc12` is higher in “%Inh” value: 0% for the first, 3% for the second.

First: Cc1ccc(NC(=O)c2ccc(Cl)c(Cl)c2)cc1-c1ccc(C(=O)Nc2ccncc2)cc1 [GSK1398460]
Second: c1ccc(Oc2ccc(Nc3ccnc4cc(-c5ccc(CN6CCCCC6)o5)ccc34)cc2)nc1 [GW567143]
The “%Inh” value of the first is higher: 17% for the first, 6% for the second.

For `Cc1nn2c(=O)cc(N3CCO[C@H](C)C3)nc2n1Cc1cccc(Cl)c1Cl` [GSK2373693], the “%Inh” value was 59%.
